The list is not random: actives were taken first. Their share in the collection is about 19%.
IL1B secr inh = qHTS for Inhibitors of Inflammasome Signaling: IL-1-beta AlphaLISA Primary Screen | THP-1 LPS/ATP IL-1B secretion, AlphaLISA, 16 h; hits give low values | activity change, % at 57.5 µM | 360,000 tested, 4.7% active | AID 743279, 2014; in the data active = activity change below about -50%; inconclusive = mostly about -30% to -49%
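THP-1 cells pretreated 1 hr with compounds (up to 57.5 uM final), then stimulated with LPS (250 ng/mL final) plus ATP (1.25 mM final); secreted IL-1B measured by AlphaLISA after 16 hr, decreased signal indicating inhibition.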
Giardia killer = Small Molecules that selectively kill Giardia lamblia: qHTS; 340,000 tested, 0.15% active; AID 540267, 2011; Giardia lamblia trophozoite viability; activity change, % at 7.66 µM, hits read low; in the data active = activity change below about -80%; inconclusive = between about -30% and that limit;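 note: parasites exposed to compound for two days anaerobically before the ATP read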
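Luminescent ATP signal served as the viability read-out, measured 15-30 min after adding ATP detection reagent to trophozoites that had been incubated with compounds for 48 hrs at 37 deg C anaerobically at 100 cells/well.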
TDP1 cell CPT = qHTS for Inhibitors of human tyrosyl-DNA phosphodiesterase 1 (TDP1): qHTS in cells in presence of CPT | chicken DT40 Tdp1-/-;hTDP1 cells + 20 nM CPT, ATP luminescence, 48 h | Potency, µM (highest dose often 46.2 µM), usual class: inhibitors | 420,000 tested, 12% active; note: nearly all actives have a fitted effect of over 55% in size
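Chicken DT40 Tdp1-/- cells stably complemented with human TDP1 were seeded at 400 cells/well in medium containing 20 nM camptothecin, exposed to pin-transferred compounds, and grown at 37 °C for at least 48 hr. Viability was read as ATP luminescence.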
ELG1 DNA repair = qHTS screen for small molecules that inhibit ELG1-dependent DNA repair in human embryonic kidney (HEK293T) cells expressing luciferase-tagged ELG1 | HEK293T ELG1-luciferase reporter, luminescence, 16 h; DNA damage induced by 5-fluorouridine | Potency, µM (highest dose often 46.1 µM), hits mostly inhibitors | 330,000 tested, 2.3% active | AID 504467, 2011; note: nearly all actives have a fitted effect of over 55% in size
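Overnight (16 hr) co-exposure of 2,000 cells/well to 5-fluorouridine and compound at 37 °C preceded detection. Luciferase was quantified via ONE-Glo luminescence; loss of signal denotes inhibition.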
TDP1 inh = qHTS Assay for Inhibitors of Tyrosyl-DNA Phosphodiesterase (TDP1). Tyrosyl-DNA phosphodiesterase 1 (Homo sapiens), Q9NUW8. recombinant TDP1, AlphaScreen DNA substrate cleavage. Potency, µM (highest dose often 130 µM), usual class: inhibitors. 350,000 tested, 0.28% active. AID 485290, 2010; note: nearly all actives have a fitted effect of over 40% in size
Target sequence (Q9NUW8 whole entry, looked up): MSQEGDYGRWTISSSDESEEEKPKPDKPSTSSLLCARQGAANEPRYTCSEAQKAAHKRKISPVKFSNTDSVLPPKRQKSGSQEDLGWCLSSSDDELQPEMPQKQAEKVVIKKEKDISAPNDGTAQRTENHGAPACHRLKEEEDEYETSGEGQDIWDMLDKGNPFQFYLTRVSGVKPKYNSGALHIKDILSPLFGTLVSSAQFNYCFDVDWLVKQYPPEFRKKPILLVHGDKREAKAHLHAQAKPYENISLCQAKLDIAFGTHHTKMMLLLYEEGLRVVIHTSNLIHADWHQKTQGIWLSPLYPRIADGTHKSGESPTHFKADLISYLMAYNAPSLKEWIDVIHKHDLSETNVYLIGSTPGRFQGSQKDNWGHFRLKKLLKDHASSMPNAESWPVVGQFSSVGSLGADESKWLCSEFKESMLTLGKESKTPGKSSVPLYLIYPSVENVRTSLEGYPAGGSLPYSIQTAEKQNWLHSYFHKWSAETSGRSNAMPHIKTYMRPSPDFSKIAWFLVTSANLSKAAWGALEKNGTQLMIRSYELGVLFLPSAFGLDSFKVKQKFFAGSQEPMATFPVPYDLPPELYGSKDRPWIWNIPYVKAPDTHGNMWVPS
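Tdp1 1 nM final; 15 min RT w/ cpd; substrate 15 nM, 5 min; beads 10 ug/ml, 10 min; AlphaScreen read. Neg ctrl: no enzyme.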
DT40 TDP1 no CPT = qHTS for Inhibitors of human tyrosyl-DNA phosphodiesterase 1 (TDP1): qHTS in cells in absence of CPT. DT40 Tdp1-/- hTDP1 cells, no CPT, ATP luminescence, 48 h. Potency, µM (series often up to 46.2 µM), most hits filed as inhibitors. 420,000 tested, 15% active; note: nearly all actives have a fitted effect of over 55% in size
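Readout: luminescence from CellTiter-Glo after 30 min in the dark at RT. Cells: DT40 Tdp1-/- with stable hTDP1, 400/well. Exposure: compounds alone, ≥48 hr, 37 °C.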
A number is an active result; 0 = inactive; ? = inconclusive; - = not tested or not shown; [ ] = remark or other dose. Unless noted, calls come from the whole dose curve; as a rule, active = well fitted curve in the direction sought with a large enough effect; inconclusive = small, poorly fitted or top-dose-only effect, or another doubt; inactive = no such curve, though single readings can be large; an effect the other way counts as inactive or inconclusive.

SMILES	IL1B secr inh	Giardia killer	TDP1 cell CPT	ELG1 DNA repair	TDP1 inh	DT40 TDP1 no CPT
C=CCn1c(-c2ccc(OC)c(OC)c2)cs/c1=N\c1ccccn1	0	0	?	0	0	?
NS(=O)(=O)c1ccc2nc(NC(=O)Nc3ccccc3F)sc2c1	?	0	?	?	0	8.2µM
Cn1c(=S)c2[nH]c(SCCN)nc2n(C)c1=O	0	0	5.8µM	-	-	5.8µM
Cc1ccc2c(NCc3ccco3)nc(NC(C)C)nc2c1	-111	-	?	-	-	?
O=C1CC(c2ccco2)CC(O)=C1C=Nc1cc(Cl)ccc1O (stereo not given)	0	0	15µM	0	?	18µM
COc1ccc(C)cc1NC(=O)CNC(C)C(=O)Nc1ccc(C(C)=O)cc1 (stereo not given)	0	0	0	?	-	0
COc1ccc(CCC(C)NC2CCCCCCC2)cc1 (stereo not given)	-73	0	?	0	-	?
Cc1onc(-c2c(Cl)cccc2Cl)c1C(=O)N1CCCc2ccccc21	0	0	20.6µM	?	0	20.6µM
COc1ccc(NC(=O)c2cc(-c3ccccc3OC)on2)cc1	0	0	2.82µM	?	0	2.82µM
COc1cccc(CC(=O)Nc2ccc3c(c2)c(=O)n(C)n3-c2ccc(C(C)(C)C)cc2)c1	0	-	25.9µM	-	-	?
COc1cccc(/C=N/NC(=O)C(c2ccncc2)N2CCOCC2)c1 (stereo not given)	0	0	0	0	-	0
O=C(Cc1ccccc1)Nc1cccc(-c2nc3ncccc3o2)c1	0	0	0	0	0	?
Cc1ccccc1NC(=O)Nc1cccs1	0	0	?	0	0	?
O=C(COC(=O)c1ccc(F)cc1F)Nc1ccc(S(=O)(=O)N2CCOCC2)cc1	0	-	0	-	-	0
C[C@H](CO)N1C[C@H](C)[C@@H](CN(C)C(=O)Nc2ccc(C(F)(F)F)cc2)Oc2ccc(NC(=O)C3CCCCC3)cc2C1=O	-53	0	?	?	0	?
Cc1ccc(CNC(=O)CCCc2cn(C)c3ccccc23)cc1	0	0	?	0	-	?
COc1ccc2[nH]cc(CCNc3nc(-c4ccc(C(=O)N(C)C)cc4)nc4ccccc34)c2c1	-	-	21µM	-	0	7.3µM
COC(=O)c1ccc(/C=C2/SC(=S)N(CCCC(=O)Nc3ccccn3)C2=O)cc1	0	0	21µM	?	0	21µM
COc1ccccc1NC(=O)CC(=O)Nc1ccccc1OC	0	0	0	0	-	0
CCOc1ccccc1NC(=O)C1=C(C)Nc2ncnn2C1c1cccs1 (stereo not given)	-	-	0	-	0	?
CCC(C(=O)OC)n1nnc2sc(-c3ccccc3)cc2c1=O (stereo not given)	-	-	?	-	0	14.6µM
O=C(Nc1ccc(-c2noc(CCc3ccccc3)n2)cc1)c1cccnc1	?	0	18µM	23µM	0	12µM
COc1ccc(N2CCN(C(CNC(=O)C(=O)NCC(OC)OC)c3ccco3)CC2)cc1 (stereo not given)	0	0	0	0	0	0
COc1ccc(NC(=O)c2ccc(-c3c(C)noc3C)c3ccoc23)cn1	0	-	?	-	-	?
COc1ccc(C(=O)CC(=O)C(=O)Nc2c(C)cccc2C)cc1	0	0	21µM	0	-	9.2µM
SMILES	IL1B secr inh	Giardia killer	TDP1 cell CPT	ELG1 DNA repair	TDP1 inh	DT40 TDP1 no CPT
Cc1ccc(OCc2nnc(SCC(=O)Nc3cccc4ccccc34)n2-c2ccccc2)cc1	0	0	?	?	0	?
Cn1cnnc1SCC(=O)c1ccc2c(c1)OCO2	0	0	0	?	0	0
CCn1c(SCC(=O)NC2CCCCC2)nnc1-c1cc2cccc(OC)c2o1	0	0	?	?	0	23µM
COc1ccccc1Nc1nc(-c2cccc([N+](=O)[O-])c2)cs1	0	0	?	?	0	?
Cc1cc(Nc2cccc(C(F)(F)F)c2)nc2ccc(NC(=O)c3ccc(N(C)C)cc3)cc12	-	-	5.2µM	-	0	4.6µM
O=C(CNC(=O)c1cccs1)N/N=C/c1c(F)cccc1Cl	0	0	0	?	0	0
O=S(=O)(NCc1ccc(F)cc1)c1ccc(-n2cccn2)cc1	0	0	0	0	0	0
CNC(=O)c1sc(N2N=C3/C(=C\c4ccccc4)CCCC3C2c2ccccc2)nc1C (stereo not given)	0	0	?	-	-	25.9µM
CC(Oc1ccc(C#N)cc1)C(=O)N1CC=C(c2ccccc2)CC1 (stereo not given)	-61	0	?	?	0	?
CCc1ccc(NC(=O)CSc2nc(C)cs2)cc1	0	-	0	-	-	?
Cc1cccc(C)c1NC(=O)c1cnn(-c2ccccc2)c1C	-62	0	0	0	0	0
Cc1ccc(N2CCCn3c2nc2c3c(=O)n(CC(=O)OCc3ccccc3)c(=O)n2C)cc1C	-	-	-	0	0	-
CCCOc1cccc(C2c3c(oc4cc(C)c(C)cc4c3=O)C(=O)N2CCCN2CCOCC2)c1 (stereo not given)	-	-	?	-	0	?
C[C@H]1CN([C@@H](C)CO)C(=O)c2cc(NS(=O)(=O)c3ccc(Cl)cc3)ccc2O[C@@H]1CN(C)CC1CCCCC1	-55.8	0	?	0	0	?
Cc1nc(C)c(CC(=O)N2CCOc3ccc(CN4CCN(c5ccccn5)CC4)cc3C2)s1	-	-	?	-	-	7.31µM
Clc1ccc(CNc2ccc(N3CCN(Cc4ccccc4)CC3)cc2)cc1	-58	0	?	?	0	?
Cc1ccc(CNC(=O)c2ccc(N3Cc4ccccc4Oc4ncccc43)s2)cc1	-	-	?	-	0	?
COc1ccc(CN(C)C(=O)[C@H]2O[C@@H](n3ccc(=O)[nH]c3=O)[C@H](O)[C@@H]2O)cc1OC	0	-	0	-	-	0
CCOC1=C2[C@@H](CN(S(=O)(=O)c3ccc(C)cc3)[C@H]2c2cccc3ccccc23)[C@H]2C(=O)N(C)C(=O)[C@H]2C1	0	-	0	-	-	0
COc1ccc(NC(=O)c2oc3ccccc3c2NC(=O)c2cccc(F)c2)c(OC)c1	-	-	0	-	0	0
CC1=C(C(=O)OC(C)C)C(c2cccc([N+](=O)[O-])c2)n2c(cc(=O)[nH]c2=S)N1 (stereo not given)	0	0	0	0	0	0
NC(Cc1ccc(C(F)(F)F)cc1)c1csc(NC(=O)Nc2ccccc2Oc2ccccc2)n1 (stereo not given)	-60	-	?	-	-	18µM
O=C(Oc1ccccc1/C=C\C(=O)c1cc2ccccc2o1)c1ccccc1	0	0	7.31µM	?	0	7.31µM
Cc1ccc(-c2nnc3ccccc3c2C(=O)Nc2ccccc2F)cc1	-	-	0	-	0	0
CC(C)(C)NC(=S)Nc1ccc(Br)cc1	0	0	?	0	0	?
CSc1ccc(CCNC(=O)c2ccc(CS(=O)Cc3ccc(Cl)cc3)o2)cc1 (stereo not given)	?	0	?	0	0	20.6µM
C=CCNc1nc2c(c(=O)n(C)c(=O)n2C)n1CCCCCC	0	0	3.3µM	0	0	1.6µM

From PubChem
